In the library only some 8% were active in any assay of this set; here they are far more common.
TSHR antagonist = human thyrotropin receptor antagonism; activity change, negative = inhibition, % at 11.5 µM; P16473; 330,000 compounds, 0.2% hits; TSHR-expressing cells, TSH-stimulated cAMP HTRF, 2 h; hits give low values;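 active = activity change below a set negative limit, meaning inhibition stronger than a set level, cut at about -70% in these data; inconclusive = activity change between two set negative limits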
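Antagonism was scored as loss of TSH-driven cAMP in TSHR cells, stimulated with 4nM TSH (EC80) for 2 hours at 37 deg C and detected by homogeneous HTRF competition immunoassay.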
FBPA coupling cs = counter-screen for Giardia aldolase inhibitors: coupling enzyme system; coupling enzyme system counterscreen, AmpLite Red fluorescence; AID 2472; 290,000 compounds, 0.67% hits; activity change, negative = inhibition, % at 58.2 µM, hits read low; in the data active = activity change below about -30%
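Compounds tested against the coupling enzymes alone at 57.5 uM final; readout was AmpLite Red fluorescence (525/598 nm) after 20 min at RT.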
VP16 counter = Gal4-VP16 reporter inhibition counter-screen | Drosophila S2 Gal4-VP16 UAS-luciferase, luminescence, 20 h | Potency, µM (series often up to 53.6 µM), actives largely listed as inhibitors | 310,000 compounds, 3.5% hits | AID 2546;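 also: Gal4-VP16 expression switched on by copper sulfate through the metallothionein promoter; nearly all actives have a fitted effect of over 50% in size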
RORg inh = inhibitors of mouse ROR gamma transcriptional activity. P51450. Drosophila S2 Gal4-RORgamma UAS-luciferase reporter, 20 h. Potency, µM (series often up to 53.6 µM), hits mostly inhibitors. 310,000 compounds, 5.4% hits. AID 2551; also: nearly all actives have a fitted effect of over 60% in size
Target sequence (P51450 whole entry, looked up, the tested form may be a part): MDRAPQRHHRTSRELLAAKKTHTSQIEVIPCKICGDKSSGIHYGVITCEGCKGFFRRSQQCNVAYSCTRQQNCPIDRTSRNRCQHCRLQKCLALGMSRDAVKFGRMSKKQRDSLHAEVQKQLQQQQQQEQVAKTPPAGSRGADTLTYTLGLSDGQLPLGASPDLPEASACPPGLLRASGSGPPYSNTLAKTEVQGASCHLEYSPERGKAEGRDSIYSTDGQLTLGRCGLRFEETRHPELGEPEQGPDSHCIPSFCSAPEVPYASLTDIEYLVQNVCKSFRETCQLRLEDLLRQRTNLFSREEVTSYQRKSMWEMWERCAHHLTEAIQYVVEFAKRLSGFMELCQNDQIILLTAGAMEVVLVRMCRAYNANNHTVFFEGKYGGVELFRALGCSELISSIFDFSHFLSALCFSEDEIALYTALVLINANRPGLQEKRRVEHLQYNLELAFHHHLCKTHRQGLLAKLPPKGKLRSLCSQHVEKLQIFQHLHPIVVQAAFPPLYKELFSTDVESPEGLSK
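Compounds are pin-transferred onto Drosophila Schneider cells expressing a copper-inducible Gal4–ROR gamma transactivation domain fusion. After 1 hr, copper sulfate is added to 700 uM final; luciferase is read 20 hr later.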
ELG1 DNA repair = inhibitors of ELG1-dependent DNA repair in HEK293T cells | HEK293T ELG1-luciferase reporter, luminescence, 16 h; DNA damage induced by 5-fluorouridine | Potency, µM (doses to about 46.1 µM), actives largely listed as inhibitors | 330,000 compounds, 2.3% hits | AID 504467; also: nearly all actives have a fitted effect of over 55% in size
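HEK293T cells expressing luciferase-tagged ELG1 (2,000/well) received 5-Fluorouridine plus compound or DMSO for 16 hr at 37 °C. Luciferase was read by ONE-Glo luminescence after 30 min at room temperature.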
Numbers stand for hits; ! = a repeat was not active; [ ] = remark or other dose. Unless noted, calls follow the shape of the dose curve; as a rule, active = well fitted curve in the direction sought with a large enough effect; inconclusive = small, poorly fitted or top-dose-only effect, or another doubt; inactive = no such curve, though single readings can be large; an effect the other way counts as inactive or inconclusive.

Screening Fc1ccc2[nH]c3c(N4CCc5ccccc5C4)ncnc3c2c1 returned TSHR antagonist inconclusive, FBPA coupling cs inactive, VP16 counter 3.2µM, RORg inh 11µM and ELG1 DNA repair 1.3µM.
COc1cccc(OC)c1C(=O)NC(=S)NCc1cccnc1 was read as TSHR antagonist inactive, VP16 counter inactive, RORg inh inactive and ELG1 DNA repair inactive.
Screening Cc1cc(-c2n[nH]c(=S)n2/N=C/c2ccccc2[N+](=O)[O-])n[nH]1 returned TSHR antagonist inactive, FBPA coupling cs inactive, VP16 counter inconclusive, RORg inh inactive and ELG1 DNA repair inconclusive.
For CCOC(=O)C1(CCCc2ccccc2)CCN(C(=O)c2cnc(C)cn2)CC1 the results were TSHR antagonist inactive, FBPA coupling cs inactive, VP16 counter inactive, RORg inh inconclusive and ELG1 DNA repair 16µM.
O=c1c2cnn(-c3ccccc3)c2nc(-c2ccco2)n1-c1ccccc1 was read as TSHR antagonist inactive, FBPA coupling cs inactive, VP16 counter inactive, RORg inh inconclusive and ELG1 DNA repair 6.31µM.
For CCC(=O)N1c2ccc(S(=O)(=O)N3CCN(c4cc(C)ccc4C)CC3)cc2CC1C (stereo unspecified) the results were TSHR antagonist inactive, VP16 counter inactive, RORg inh inactive and ELG1 DNA repair inactive.
`COc1ccccc1N1CN(Cc2ccccc2)CNC1=S` gave TSHR antagonist inactive, FBPA coupling cs inactive, VP16 counter inconclusive, RORg inh 2µM and ELG1 DNA repair inactive.
`C=CCNC(=O)COC(=O)C1CCN(S(=O)(=O)c2ccc3c(c2)OCCO3)CC1` gave TSHR antagonist inactive, VP16 counter inactive, RORg inh inactive and ELG1 DNA repair inconclusive.
O=C(CCN1CCC(c2ccccc2)C1)c1ccc2c(c1)OCCO2 (stereo unspecified) was read as TSHR antagonist inactive, FBPA coupling cs inactive, VP16 counter 7.08µM!, RORg inh 7.08µM! and ELG1 DNA repair inactive.
For O=C(Nc1ccccc1)c1cc(S(=O)(=O)N2CCOCC2)cs1 the results were TSHR antagonist inactive, FBPA coupling cs inactive, VP16 counter inactive, RORg inh inactive and ELG1 DNA repair inconclusive.
Screening O=C1C=CC2=C3c4cc(O)c(O)cc4C[C@@]3(O)COC2=C1 returned FBPA coupling cs inactive, VP16 counter inactive and RORg inh inactive.
`CC12CCC3C(CCC4CC(O)CCC43C)C1CC=C2c1ccccc1` (stereo unspecified) gave FBPA coupling cs inactive, VP16 counter inactive and RORg inh inactive.
COCCNC(=S)N1CCc2cc(OC)c(OC)cc2C1COc1cc(C)cc(C)c1 (stereo unspecified) was read as TSHR antagonist inactive, FBPA coupling cs inactive, VP16 counter 22µM, RORg inh inconclusive and ELG1 DNA repair inconclusive.
`c1nc(NC2CC2)c2cc(-c3ccoc3)ccc2n1` gave FBPA coupling cs inactive, VP16 counter inactive and RORg inh inactive.
CC1=NN(c2ccccc2)C(=O)C1/C=C1\NC(=S)NC1=O (stereo unspecified) was read as TSHR antagonist inactive, FBPA coupling cs inactive, VP16 counter inactive, RORg inh inactive and ELG1 DNA repair inactive.
For O=C(O)c1ccc2c(c1)C(=O)N([C@H](Cc1cccc3ccccc13)C(=O)O)C2=O the results were TSHR antagonist inactive, FBPA coupling cs inactive, VP16 counter inactive and RORg inh inactive.
Screening CC(CCc1ccccc1)NC(=O)COC(=O)c1ccc(S(C)(=O)=O)c([N+](=O)[O-])c1 (stereo unspecified) returned TSHR antagonist inactive, FBPA coupling cs inactive, VP16 counter inconclusive, RORg inh 10µM and ELG1 DNA repair inconclusive.
Screening COc1ccc(NC(=O)N2CCCC3(CCN(C(=O)c4csnn4)CC3)C2)cc1 returned FBPA coupling cs inactive, VP16 counter inactive and RORg inh inactive.
Screening CC(=O)c1cccc(NC(=O)CSc2nnc(-c3ccncc3)o2)c1 returned TSHR antagonist inactive and ELG1 DNA repair inactive.
O=C(Nc1cc(Oc2ccc(Cl)cc2)cc([N+](=O)[O-])c1)c1ccco1 was read as TSHR antagonist inactive, FBPA coupling cs inactive, VP16 counter 7.94µM, RORg inh inconclusive and ELG1 DNA repair inactive.
Screening CN(CC(=O)Nc1ccc(F)cc1)C(=O)COC(=O)/C=C/c1ccccc1[N+](=O)[O-] returned TSHR antagonist inactive and ELG1 DNA repair inactive.
`C=CC(C1=CC(=O)C(OC)=CC1=O)c1ccc(O)cc1` (stereo unspecified) gave FBPA coupling cs -34.5, VP16 counter inactive and RORg inh inactive.
COc1ccc2[nH]cc(CCNc3ncnc4ccc(-c5ccccc5OC)cc34)c2c1 was read as FBPA coupling cs inactive, VP16 counter inactive and RORg inh inactive.
`COc1ccc(/C=C/C(=O)NC(=S)NN2CCCCC2c2cccnc2)cc1OC` (stereo unspecified) gave TSHR antagonist inactive, FBPA coupling cs inactive, VP16 counter 16µM, RORg inh 13µM and ELG1 DNA repair inactive.
COc1ccccc1OCC(=O)N/N=C/c1c(O)ccc2ccccc12 was read as TSHR antagonist inactive, VP16 counter 2.51µM, RORg inh 2.82µM and ELG1 DNA repair inactive.
For COC(=O)c1ccc(NS(=O)(=O)NC(=O)c2cn(C)c3ccccc23)cc1 the results were TSHR antagonist inactive, FBPA coupling cs inactive, VP16 counter inactive, RORg inh inactive and ELG1 DNA repair inactive.
`Cc1ccc(C(=O)NC(=S)NNC(=O)c2ccccc2[N+](=O)[O-])cc1` gave TSHR antagonist inactive, FBPA coupling cs inactive, VP16 counter 3.2µM, RORg inh 3.2µM and ELG1 DNA repair inactive.
For CCCCCCCCOC(=O)c1ccc(N)cc1 the results were TSHR antagonist inactive, FBPA coupling cs inactive, VP16 counter inactive, RORg inh inactive and ELG1 DNA repair inactive.
For Cc1ccc(NC(=O)CN(C)Cc2nc3ccccc3c(=O)[nH]2)c(Br)c1 the results were TSHR antagonist inactive, FBPA coupling cs inactive, VP16 counter inconclusive, RORg inh 11.2µM and ELG1 DNA repair inconclusive.
C#CCOc1c(Cl)cc(/C=C2/C(=O)ON=C2C)cc1OC was read as TSHR antagonist inactive, FBPA coupling cs inactive, VP16 counter inactive, RORg inh inactive and ELG1 DNA repair inactive.
For CC(C)C1=NN(C(=O)c2ccccc2)C(O)(C(C)(C)C)C1 (stereo unspecified) the results were TSHR antagonist inactive, FBPA coupling cs inactive, VP16 counter inconclusive, RORg inh 4.47µM and ELG1 DNA repair inconclusive.

Source: PubChem
